Laboratory results: PubChem BioAssay AID1159580 (chemical genetic matrix, 2015)
“And” between values parts separate entries of the source, which are not always exact repeats. Equal entries are not always repeated. Among all 5,500 compounds or so, about 2,000 (36%) were called active. Roughly 18% stayed inconclusive and do not appear here. Rule as the data show it: active = normalized growth mostly below about 0.91 (no sharp cut-off); inconclusive = no clear call, values can overlap the other calls; inactive = mostly above about 0.92. The list shows a part of the results.

Test: chemical genetic growth profiling, strain panel (AID 1159580);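 also: tested at 20 µM; growth read once vehicle control cultures reached saturation at 30 °C; 1 = growth at the plate median or of vehicle wells; lower values mean less growth of the strain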
Details: S. cerevisiae deletion strains, growth OD

Measured: normalized growth

CC1=C(/C=C/C(C)=C/C=C/C(C)=C\C(=O)O)C(C)(C)CCC1
inactive: locus YAL013W, strain DEP1, hits give low values 0.968 | locus YAL021C, strain ccr4, hits give low values 1.01 | locus YAL026C, strain drs2, hits give low values 0.999 | locus YAL030W, strain snc1, hits give low values 0.977 | locus YAL040C, strain CLN3, hits give low values 1.01 | locus YBL061C, strain skt5, hits give low values 0.984 | locus YBR009C, strain hhf1, hits give low values 1.01 | locus YBR021W, strain FUR4, hits give low values 1.02 | locus YBR023C, strain chs3, hits give low values 0.985 | locus YBR171W, strain sec66, hits give low values 0.964 | locus YBR229C, strain ROT2, hits give low values 1 | locus YBR231C, strain swc5, hits give low values 0.989 | locus YBR279W, strain paf1, hits give low values 0.996 | locus YCL011C, strain gbp2, hits give low values 0.994 | locus YCL016C, strain dcc1, hits give low values 0.999 | locus YCL029C, strain bik1, hits give low values 0.992 | locus YCL061C, strain MRC1 (second series), hits give low values 1 | locus YCL069W, strain vba3, hits give low values 0.986 | locus YCR088W, strain abp1, hits give low values 0.995 | locus YDL005C, strain med2, hits give low values 0.979 | locus YDL035C, strain GPR1, hits give low values 0.95 | locus YDL040C, strain nat1, hits give low values 0.987 | locus YDL074C, strain BRE1, hits give low values 0.856 | locus YDL101C, strain DUN1, hits give low values 1.01 | locus YDL134C, strain PPH21, hits give low values 1 | locus YDL185W, strain tfp1, hits give low values 1 | locus YDL192W, strain arf1, hits give low values 1 | locus YDR001C, strain nth1, hits give low values 0.987 | locus YDR069C, strain doa4, hits give low values 0.967 | locus YDR101C, strain arx1, hits give low values 0.985 | locus YDR137W, strain rgp1, hits give low values 0.937 | locus YDR150W, strain NUM1, hits give low values 1.02 and 1.01 | locus YDR159W, strain sac3, hits give low values 1.01 | locus YDR162C, strain NBP2, hits give low values 0.957 | locus YDR195W, strain ref2 0.972 | locus YDR297W, strain sur2, hits give low values 0.987 | locus YDR318W, strain mcm21, hits give low values 0.97 | locus YDR334W, strain swr1, hits give low values 0.982 | locus YDR335W, strain msn5, hits give low values 0.987 | locus YDR363W, strain ESC2, hits give low values 1.01 | locus YDR388W, hits give low values 1 | locus YDR392W, strain spt3, hits give low values 1.01 | locus YDR502C, strain sam2, hits give low values 0.975 | locus YEL003W, strain gim4, hits give low values 0.989 | locus YEL037C, strain rad23, hits give low values 0.979 | locus YEL061C, strain CIN8 (second series), hits give low values 0.991 | locus YEL061C, strain CIN8, hits give low values 1 | locus YER002W, strain NOP16, hits give low values 1.03 | locus YER015W, strain faa2, hits give low values 0.993 | locus YER016W, strain bim1, hits give low values 1.02 | locus YER110C, hits give low values 1 | locus YER111C, strain swi4, hits give low values 0.954 | locus YER155C, strain BEM2 (second series), hits give low values 1 | locus YER155C, strain BEM2, hits give low values 1.01 | locus YER167W, strain BCK2, hits give low values 0.966 | locus YFR010W, strain ubp6, hits give low values 0.961 | locus YGL078C, strain dbp3, hits give low values 1 | locus YGL086W, strain mad1, hits give low values 0.992 | locus YGL167C, strain pmr1, hits give low values 0.975 | locus YGL173C, strain kem1, hits give low values 0.972 | locus YGL227W, strain vid30, hits give low values 0.974 | locus YGL240W, strain doc1, hits give low values 0.958 | locus YGL248W, strain PDE1, hits give low values 0.995 | locus YGL253W, strain hxk2, hits give low values 0.996 | locus YGR078C, strain PAC10, hits give low values 0.908 and 1.02 | locus YGR135W, strain pre9, hits give low values 0.974 | locus YGR229C, strain SMI1, hits give low values 0.82 and 1.02 | locus YGR252W, strain gcn5, hits give low values 1.02 | locus YHR013C, strain ard1, hits give low values 0.982 | locus YHR027C, strain rpn1, hits give low values 0.997 | locus YHR030C, strain SLT2, hits give low values 1 and 1.02 | locus YHR079C, strain IRE1 (second series), hits give low values 0.988 | locus YHR079C, strain IRE1, hits give low values 1.04 | locus YHR094C, strain hxt1, hits give low values 0.999 | locus YHR129C, strain ARP1, hits give low values 0.996 | locus YHR142W, strain chs7, hits give low values 0.979 | locus YHR200W, strain rpn10, hits give low values 1 | locus YIL066C, strain RNR3, hits give low values 0.984 | locus YIL073C, strain SPO22, hits give low values 0.934 | locus YIL125W, strain kgd1, hits give low values 0.995 | locus YIR030C, strain dcg1, hits give low values 1.01 | locus YJL092W, strain hpr5, hits give low values 0.965 | locus YJL095W, strain BCK1 (second series), hits give low values 0.99 | locus YJL095W, strain BCK1, hits give low values 0.918 and 1.01 | locus YJL115W, strain asf1, hits give low values 0.962 | locus YJL129C, strain trk1, hits give low values 0.956 | locus YJL134W, strain LCB3, hits give low values 1 | locus YJL154C, strain vps35, hits give low values 0.986 | locus YJL164C, strain tpk1, hits give low values 1.01 | locus YJL166W, strain qcr8, hits give low values 0.928 | locus YJL168C, strain set2, hits give low values 0.999 | locus YJL187C, strain SWE1 (second series), hits give low values 0.986 | locus YJL187C, strain SWE1, hits give low values 0.994 | locus YJR043C, strain POL32, hits give low values 0.87 | locus YJR066W, strain TOR1, hits give low values 0.972
